IP6K1 inh – IP6K1 kinase inhibition; activity change, % (series mostly up to about 58 µM); Q92551; 140,000 compounds, 0.81% hits; IP6K1 kinase, ADP-Glo luminescence, 2 h; active compounds read low; in the data active means activity change below about -25%
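ADP-Glo luminescence measures ADP made by human IP6K1 during a 2 h RT reaction with ATP/IP6 (mix at 1.3 mM/130 uM); top library doses 57.5 and 19.1 uM final.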
SNCA expr inhib – SNCA gene expression inhibition. HEK-293 SNCA-luciferase knock-in, luminescence, 24 h. Potency, µM (series often up to 57.2 µM), usual class: inhibitors. 140,000 compounds, 0.17% hits. AID 1671194; further: nearly all actives have a fitted effect of over 45% in size
GPT2 inhibitor – GPT2 alanine aminotransferase inhibition. 100,000 compounds, 0.25% hits. Recombinant GPT2, coupled pyruvate oxidase/HRP Amplex Red fluorescence. Potency, µM (titrated, usually from 57.7 µM), usual class: inhibitors; further: nearly all actives have a fitted effect of over 60% in size
Target sequence (Q8TD30 whole entry, looked up): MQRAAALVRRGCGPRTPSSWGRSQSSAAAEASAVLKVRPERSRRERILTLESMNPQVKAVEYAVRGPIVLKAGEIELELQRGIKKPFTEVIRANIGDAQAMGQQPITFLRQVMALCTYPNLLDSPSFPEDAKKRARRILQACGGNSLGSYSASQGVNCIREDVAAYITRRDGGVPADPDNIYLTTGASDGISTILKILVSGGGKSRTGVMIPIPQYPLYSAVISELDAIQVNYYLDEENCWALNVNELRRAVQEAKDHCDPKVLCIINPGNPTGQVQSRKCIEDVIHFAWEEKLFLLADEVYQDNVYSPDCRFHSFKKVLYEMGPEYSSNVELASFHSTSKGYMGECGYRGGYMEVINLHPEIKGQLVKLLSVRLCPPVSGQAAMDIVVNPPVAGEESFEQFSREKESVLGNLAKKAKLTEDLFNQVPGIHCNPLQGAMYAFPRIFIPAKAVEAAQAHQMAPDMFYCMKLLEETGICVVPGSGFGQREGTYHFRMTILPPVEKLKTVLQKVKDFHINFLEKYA
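GPT2 10ng/uL, a-KG 250uM, L-Ala 2mM, HEPES pH7.5 + 0.0001% Tween; 30 min RT. Then Amplex mix (PO/HRP/ThPP), 30 min RT dark, fluorescence. AOA 50uM used as positive control.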
HEK293 viab – counter-screen for SNCA expression inhibitors: cell viability; 150,000 compounds, 0.12% hits; HEK-293-SNCA-luc viability, GF-AFC fluorescence, 24 h; Potency, µM (series often up to 57.1 µM), most hits filed as cytotoxic; further: nearly all actives have a fitted effect of over 30% in size
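HEK-293-SNCA-luc cells (1500/well) plated 24 h, then exposed 24 h to a dilution series; GF-AFC added 30 min at 37C, fluorescence 405/540 nm; normalised to medium-only and DMSO wells, Hill fit.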
Hits are given with their value; i = inactive; ? = inconclusive; nt = no result given; ! = not active in a repeat; [ ] = dose if it differs, or a comment. In the library only some 1% were active in any assay of this set; here they are far more common. Unless noted, the call rests on the fitted dose curve; in most records, active means well fitted curve in the direction sought with a large enough effect; inconclusive means small, poorly fitted or top-dose-only effect, or another doubt; inactive means no such curve, though single readings can be large; an effect the other way counts as inactive or inconclusive.

SMILES | IP6K1 inh | SNCA expr inhib | GPT2 inhibitor | HEK293 viab
CCn1c(=O)c(-c2ccc(-c3cncs3)cc2Cl)cc2cnc(Nc3ccc(N4CCN(C)CC4)cc3)nc21 | i | nt | i | i
CC(C)c1ccc(-c2nc(C(N)=O)c3c(n2)n(-c2ccc4c(c2)OCO4)c(=O)n3C)cc1 | i | i | nt | i
Cc1ccc(C)c(N2CCN(c3nc4ccccc4c(=O)n3-c3ccccc3)CC2)c1 | i | 2.5µM | nt | i
COc1ccccc1Nc1ccnc(N2CCC(C(=O)NC(C)C)CC2)n1 | i | i | i | i
O=C1CC(c2ccc(Cl)cc2)c2cc3c(cc2N1)OCCO3 (centres undefined) | i | i | nt | i
COCCNc1nc(-c2ccccc2C(F)(F)F)nc2ccccc12 | nt | i | nt | i
CC(=O)N1CCc2c(sc3c2c(=O)n(-c2cccc(Cl)c2C)c(=O)n3Cc2ccccc2C)C1 | i | i | nt | ?
COc1cncc(N2C[C@@H]3[C@H](C2)N(CCOc2ccccc2)C(=O)C(C)(C)[S+]3(=O)[O-])c1 | i | i | 10µM | i
CCOC(=O)c1ccc(NC(=O)CC2C(=O)N(c3ccc(F)cc3)C(=O)N2Cc2ccc3c(c2)OCO3)cc1 (centres undefined) | i | i | nt | i
Cc1oc(C)c2c(=O)cc(-c3ccc4c(c3)OCO4)cc(OC(=O)c3cccc(Cl)c3)c12 | i | i | nt | i
CN[C@@H]1C[C@H]2O[C@@](C)([C@H]1OC)n1c3ccccc3c3c4c(c5c6ccccc6n2c5c31)C(=O)N[C@H]4O | nt | 4.3µM | i | ?
CC1=C[C@@H](CN2CCN(c3ccc(F)cc3)CC2)[C@H](C(C)C)C[C@H]1Cc1nnc(-c2cncn2C)o1 | i | i | i | i
CC(=O)OCC1=C(C(=O)O)N2C(=O)[C@@H](NC(=O)CSc3ccncc3)[C@H]2SC1 | -42 | i | i | i
O=C(O)c1cccc2c1CCN2C(=O)Nc1ccc(F)cc1 | i | 0.89µM | i | i
COc1ccc(NC(=O)CSc2c3c(nc4ccccc24)CCC3)c(OC)c1 | i | i | nt | i
Cc1ccc(N)cc1O | i | i | 11µM | i
CCCC(=O)c1cc2c(cc1NC(=O)c1ccccc1F)OCCO2 | i | 14µM | nt | i
COc1cccc2c1C(=O)c1c(O)c3c(c(O)c1C2=O)C[C@@](O)(C(=O)CO)C[C@@H]3O[C@H]1C[C@H](N)[C@H](OC2CCCCO2)[C@H](C)O1 (some centres undefined) | nt | ? | 3.1µM | i
O=C1NCCCCCCN(Cc2ccc(C(F)(F)F)cc2)[C@H]2CCC[C@@H]12 | i | i | i | i
O=c1c(-c2ccc(O)cc2)coc2cc(OC3O[C@H](CO)[C@H](O)[C@H](O)[C@H]3O)cc(O)c12 (some centres undefined) | nt | 5.4µM | ? | i
CCc1ccc(-n2c(=O)c3c4c(sc3n(Cc3ccc(C)cc3)c2=O)CCC4)cc1 | i | i | nt | i
C#CCn1c(/C=C/c2ccc(Cl)cc2)nc2ccccc21 | i | i | nt | i
C[C@@]1(C(=O)Nc2ccc(F)nc2)CCCN1c1nc(Nc2cc(C3CC3)[nH]n2)c2cccn2n1 | i | i | i | 1.9µM!
C(#Cc1nc2ncccc2nc1OCCN1CCCC1)c1ccccc1 | i | nt | i | 15µM
CS(=O)(=O)N(Cc1ccccc1)c1ccc(C(=O)Nc2cccc(Cl)c2)cc1 | i | i | nt | 6.3µM
SMILES | IP6K1 inh | SNCA expr inhib | GPT2 inhibitor | HEK293 viab
CCOc1ccc(/C=C/c2nc3ccccc3n2S(=O)(=O)c2cccc(Cl)c2)cc1 | -31 | i | nt | i
NC(=O)c1cc(S(=O)(=O)NCC2CCC(C(=O)Nc3ccc(Cl)cc3)CC2)cs1 (centres undefined) | i | i | nt | i
COCCCNC(=O)c1cccc2c1CCN2C(=O)Nc1cccc(C)c1 | i | 3.5µM | i | i
COc1ccc2[nH]cc(CCNC(=O)c3ccc4c(c3)C(O)CCCCCN4C)c2c1 (centres undefined) | i | i | i | i
O=C(Nc1ccc(S(=O)(=O)N(Cc2ccccc2)c2ccccc2)cc1)c1ccc(F)cc1 | -28 | i | nt | i
NC[C@@](O)(c1ccc(Cl)cc1)c1ccc(-c2cn[nH]c2)cc1 | i | nt | i | 24µM
Cc1nn(-c2ccccc2[N+](=O)[O-])c(C)c1[C@@H]1C=C[C@@H](NCc2ccc(C(C)C)cc2)C1 | i | i | i | 20µM
CCC(=O)Nc1ccc(C)cc1-c1nc2ccccc2n(CC(=O)c2ccc(C)cc2)c1=O | i | 28µM | nt | i
O=C(NC1CC1)c1nc(-c2ccc(F)cc2)c2ccccn12 | i | i | i | i
CN(C)CCCOc1nn(Cc2ccccc2)c2ccccc12 | i | i | 1.3µM! | i
CCN1c2cc(C(=O)Nc3ccccc3C(=O)OC)ccc2C(=O)N2CCCCCC21 (centres undefined) | i | i | i | i[12.5 µM]
Cc1cc(C)cc(NC(=O)CSc2nccn2-c2ccccc2)c1 | i | i | nt | i
O=C(NOCC(O)CO)c1ccc(F)c(F)c1Nc1ccc(I)cc1F (centres undefined) | i | nt | i | i
Cc1ccc2c(=O)cc(C(=O)Nc3ccc(S(=O)(=O)N4CCCCC4)cc3)oc2c1C | i | i | nt | i
Cn1c(=O)n(-c2ccc3c(c2)OCO3)c2nc(-c3ccc(Cl)cc3)nc(C(N)=O)c21 | i | 32µM | nt | i
Cc1cnc(Nc2ccc(N3CCN(C)CC3)cc2)nc1Nc1cccc(S(=O)(=O)NC(C)(C)C)c1 | nt | i | 19µM | ?
CCN(C(=O)c1c(O)c2c(Cl)cccc2n(C)c1=O)c1ccccc1 | nt | 5.4µM | i | ?
Fc1ccc(C(c2ccc(F)cc2)N2CCN(CC=Cc3ccccc3)CC2)cc1 | nt | i | 4.3µM | ?
Cc1nc2cnccn2c1C(=O)NCC(C)C | i | nt | nt | nt
COc1ccc(F)cc1-c1cccc(C(=O)NCC(=O)NCCc2cccc(F)c2)c1 | i | nt | nt | nt
CNc1nc(Nc2ccc(C(=O)N3CCOCC3)cc2OC)ncc1Cl | i | i | i | i
O=C1Nc2ccccc2CN(Cc2ccc(F)cc2)C12CCNCC2 | i | i | i | i
C#CCn1c(=O)n(-c2cccc(Cl)c2C)c(=O)c2c3c(sc21)CN(C(C)=O)CC3 | i | 4µM | nt | i
Nc1ccc2nc(-c3ccc(O)cc3)sc2c1 | i | 1.3µM | nt | i
COc1ccc(-c2ccc3nc(-c4ccccc4)oc3c2)c(OC)c1OC | i | i | i | i
Cc1nc(Nc2n[nH]c3c2CN(C(=O)NC(CN(C)C)c2ccccc2)C3(C)C)c2sccc2n1 (centres undefined) | i | nt | i | 7.5µM
Cc1nn(-c2ccc(F)cc2)c(Oc2ccccc2F)c1CCC(=O)N1CCCC1 | i | i | i | i

Source: PubChem BioAssay
